The record followed here is ChEMBL document CHEMBL4296182, “CO-ADD screening of NIH NCI Diversity Set V”.

For part of these data: Measured potencies and affinities stand elsewhere.

In one test the test system is Staphylococcus aureus. The experiment in a line: Antibacterial activity against Staphylococcus aureus MRSA ATCC 43300 (CO-ADD:GP_020); MIC in CAMBH media using NBS plates, by Resazurin F(560/590). As to conditions: Concentration 20 uM, ASSAY_TEST Inhibition of Bacterial Growth, detection method Resazurin, Fluorescence (ex560/em590), MEDIA CAMHB, plate type 384well, CORNING #3640, time 18 hr. The class given is functional.

A further test has as its system Acinetobacter baumannii. The experiment in a line: Antibacterial activity against Acinetobacter baumannii ATCC 19606 (CO-ADD:GN_034); MIC in CAMBH media using NBS plates, by Resazurin F(560/590). To be noted: Concentration 20 uM, ASSAY_TEST Inhibition of Bacterial Growth, detection method Resazurin, Fluorescence (ex560/em590), MEDIA CAMHB, plate type 384well, CORNING #3640, time 18 hr. The class given is functional.

For another test, the system named is Escherichia coli. Briefly: Antibacterial activity against Escherichia coli ATCC 25922 (CO-ADD:GN_001); MIC in CAMBH media using NBS plates, by Resazurin F(560/590). The class given is functional. To be noted: Concentration 20 uM, ASSAY_TEST Inhibition of Bacterial Growth, detection method Resazurin, Fluorescence (ex560/em590), MEDIA CAMHB, plate type 384well, CORNING #3640, time 18 hr.

For another test, the system named is Klebsiella pneumoniae. To be noted: Concentration 20 uM; ASSAY_TEST Inhibition of Bacterial Growth; detection method Absorption (OD600); MEDIA CAMHB; plate type 384well; NBS; CORNING #3640; time 18 hr.
The next test has as its system Candida albicans. As to conditions: 20 µM.
A further test concerns Cryptococcus neoformans. To be noted: Concentration 20 uM; ASSAY_TEST Inhibition of Fungal Growth; detection method Resazurin; Absorption (OD600-OD570); plate type 384well; NBS; CORNING #3640.

Consider `CC1(C)CCSC(/C=C/c2ccccc2)=N1`, for which the Inhibition was 5.78% with Staphylococcus aureus; 13.91% with Acinetobacter baumannii; -1.41% in the test with Escherichia coli; 18.54% in the test with Klebsiella pneumoniae; 1.26% with Candida albicans; -4.58% in the test with Cryptococcus neoformans.

On to `CCOP(=O)(OCC)/C(C#N)=C/c1ccc([N+](=O)[O-])cc1`, for which the Inhibition is 10.14% with Staphylococcus aureus; 12.51% in the test with Acinetobacter baumannii; 3.05% in the test with Escherichia coli; 9.62% in the test with Klebsiella pneumoniae; 0.88% in the test with Candida albicans; -11.85% in the test with Cryptococcus neoformans.

For `CNC(=O)OCN1C(=O)C2CC=CCC2C1=O` (stereo not given), the Inhibition is 7.25% in the test on Staphylococcus aureus; -15.92% with Acinetobacter baumannii; 10% with Escherichia coli; 2.19% in the test on Klebsiella pneumoniae; -1.86% with Candida albicans; -13.88% in the test with Cryptococcus neoformans.

For `O=C(COc1cc(Cl)c(Cl)cc1Cl)Nc1ccc([N+](=O)[O-])cc1Cl`, the Inhibition in the test on Staphylococcus aureus is 25.16%; with Acinetobacter baumannii, -3.59%; with Escherichia coli it was 13.57%; with Klebsiella pneumoniae, 15.89%; in the test with Candida albicans it was 2.39%; with Cryptococcus neoformans, 1.18%.

`CCOc1ccc(NC(=O)c2cc3ccccc3cc2O)cc1`: the Inhibition with Staphylococcus aureus was -0.31%; in the test on Acinetobacter baumannii it was -4.15%; with Escherichia coli it was -2.29%; in the test on Klebsiella pneumoniae, 2.5%; in the test on Candida albicans, 7.38%; in the test on Cryptococcus neoformans it was -4.09%.

On to `Cc1ccc(N2CCN(CC(O)COc3cccc(C)c3)CC2)cc1` (stereo not given), for which the Inhibition in the test with Staphylococcus aureus is 10.15%; with Acinetobacter baumannii it was -11.82%; with Escherichia coli, 15.19%; in the test on Klebsiella pneumoniae it was 10.88%; with Candida albicans it was -0.24%; in the test with Cryptococcus neoformans, -16.06%.

For the molecule `Cc1cc(OCCCCOc2ccc(C#N)cc2)ccc1[N+](=O)[O-]`, the Inhibition was 20.1% in the test with Staphylococcus aureus; 6.74% in the test on Acinetobacter baumannii; 2.94% in the test on Escherichia coli; 7.99% with Klebsiella pneumoniae; 7.31% in the test with Candida albicans; -12.2% in the test on Cryptococcus neoformans.

Consider `CN(C)CC1C2CCC(C2)C1O` (stereo not given), for which the Inhibition with Staphylococcus aureus was 7.18%; with Acinetobacter baumannii, -12.67%; in the test with Escherichia coli it was 8.84%; in the test on Klebsiella pneumoniae it was 23.62%; with Candida albicans it was 0.82%; with Cryptococcus neoformans, -7.67%.

For the molecule `O=C1c2ccccc2C(=O)C1c1ccccn1`, the Inhibition with Staphylococcus aureus is -5.11%; in the test on Acinetobacter baumannii, -11.28%; with Escherichia coli, 2.88%; in the test on Klebsiella pneumoniae, 6.77%; in the test with Candida albicans, 5.19%; in the test on Cryptococcus neoformans, -6.9%.

Turning to `O=C1C(Cl)=C(O)C2(Cl)C(Cl)=C(Cl)C12Cl` (stereo not given), the Inhibition with Staphylococcus aureus was 15.05%; with Acinetobacter baumannii, 13.34%; in the test with Escherichia coli it was 5.55%; in the test with Klebsiella pneumoniae it was 11.98%; with Candida albicans, 9.34%; in the test with Cryptococcus neoformans, -12.02%.

Take `c1ccc(-c2nc(-c3ccccn3)nc(-c3ccccn3)n2)nc1`: the Inhibition is 2.88% in the test with Staphylococcus aureus; 10.22% in the test with Acinetobacter baumannii; -0.02% in the test on Escherichia coli; 10.56% in the test with Klebsiella pneumoniae; 2.65% in the test with Candida albicans; -6.65% with Cryptococcus neoformans.

Consider `[O-][n+]1ccc(CC(O)(C(F)(F)F)C(F)(F)F)cc1`, for which the Inhibition is -9.72% in the test on Staphylococcus aureus; -5.31% in the test with Acinetobacter baumannii; -11.83% with Escherichia coli; 9.87% in the test with Klebsiella pneumoniae; 4.37% in the test with Candida albicans; -2.34% in the test with Cryptococcus neoformans.

Turning to `CCOC(=O)c1c(N=C(S)NC)sc2c1CCCC2`, the Inhibition with Staphylococcus aureus was -2.15%; in the test on Acinetobacter baumannii it was 0.51%; in the test with Escherichia coli, 7.45%; in the test with Klebsiella pneumoniae, 1.7%; in the test on Candida albicans, 6.72%; in the test on Cryptococcus neoformans, -11.99%.

Regarding `CCOC(=O)c1c(C)oc(C)c(C(=O)OCC)c1=O`, the Inhibition is 10.05% in the test with Staphylococcus aureus; 8.54% in the test on Acinetobacter baumannii; -0.85% in the test with Escherichia coli; 10.69% with Klebsiella pneumoniae; 0.83% in the test on Candida albicans; -7.36% in the test on Cryptococcus neoformans.

As to `COc1ccc(N/C=C2\C(=O)CCc3c2oc2cc(Cl)c(O)c(Cl)c32)cc1`, the Inhibition in the test with Staphylococcus aureus is 7.05%; with Acinetobacter baumannii, -14.01%; in the test on Escherichia coli, 13.43%; with Klebsiella pneumoniae, 4.7%; in the test on Candida albicans, 3.38%; in the test on Cryptococcus neoformans, -7.04%.

With `Cn1nc(SCc2ccccc2)c(=O)n(C(c2ccccc2)c2ccccc2)c1=O`, the Inhibition in the test on Staphylococcus aureus was 19.74%; in the test on Acinetobacter baumannii, -15.03%; in the test on Escherichia coli, 11.55%; with Klebsiella pneumoniae, 5.74%; in the test with Candida albicans it was 11%; in the test on Cryptococcus neoformans, -0.62%.

As for `O=C(c1ccc(Cl)nc1)c1cccs1`, the Inhibition in the test with Staphylococcus aureus was -3.15%; in the test with Acinetobacter baumannii it was 14.95%; in the test with Escherichia coli it was -2.66%; in the test with Klebsiella pneumoniae, 4.42%; in the test with Candida albicans it was 2.35%; in the test on Cryptococcus neoformans, -1.99%.

As for `Cc1c(Cl)cccc1NC(=O)CC1Sc2ccccc2NC1=O` (stereo not given), the Inhibition in the test with Staphylococcus aureus is 7.76%; in the test with Acinetobacter baumannii, 13.12%; in the test with Escherichia coli it was -17.77%; with Klebsiella pneumoniae it was 3.05%; in the test with Candida albicans it was 8.03%; with Cryptococcus neoformans, 45.43%.

Regarding `C=CCOc1c(CCC)cc(CCC)cc1C(N)=O`, the Inhibition is 13.21% in the test with Staphylococcus aureus; 14.83% with Acinetobacter baumannii; 1.32% in the test on Escherichia coli; 19.26% with Klebsiella pneumoniae; 5.23% with Candida albicans; -4.27% with Cryptococcus neoformans.

With `C=CCOc1ccnc(-c2ccccc2)n1`, the Inhibition was -3.88% in the test on Staphylococcus aureus; -11.54% in the test on Acinetobacter baumannii; 5% with Escherichia coli; 9.63% with Klebsiella pneumoniae; 1.14% in the test on Candida albicans; -7.2% with Cryptococcus neoformans.
